Source: PubChem BioAssay AID1159580 (chemical genetic matrix, 2015)
Out of some 5,500 compounds screened, about 2,000 (36%) were called active. Not shown: some 18% with an inconclusive outcome. No stated cut-off is given here; in the data, active means normalized growth mostly below about 0.91 (no sharp cut-off); inconclusive means no clear call, values can overlap the other calls; inactive means mostly above about 0.92. The list shows a part of the results.

Experiment: chemical genetic growth profiling, strain panel (AID 1159580);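 further: tested at 20 µM; growth read once vehicle control cultures reached saturation at 30 °C; 1 = growth at the plate median or of vehicle wells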
Conditions: S. cerevisiae deletion strains, growth OD

Measured: normalized growth

O=c1c(O)c(-c2ccccc2)oc2cccc(O)c12
inactive: locus YDL005C, strain med2, stronger effect = lower value 0.997 | locus YDL040C, strain nat1, stronger effect = lower value 0.953 | locus YDR159W, strain sac3, stronger effect = lower value 0.89 | locus YDR195W, strain ref2 1.02 | locus YGL227W, strain vid30, stronger effect = lower value 0.929 | locus YHR013C, strain ard1, stronger effect = lower value 0.943 | locus YJL115W, strain asf1, stronger effect = lower value 0.906 | locus YKR091W, strain srl3, stronger effect = lower value 0.934 | locus YLR113W, strain HOG1, stronger effect = lower value 0.935 | locus YLR384C, strain iki3, stronger effect = lower value 0.922 | locus YMR125W, strain sto1, stronger effect = lower value 0.991 | locus YNL322C, strain KRE1 (second series), stronger effect = lower value 0.926 | locus YOR080W, strain dia2, stronger effect = lower value 0.925 | locus YPL106C, strain sse1, stronger effect = lower value 0.896 | locus YPL240C, strain hsp82, stronger effect = lower value 0.936 | locus YPL256C, strain CLN2, stronger effect = lower value 0.87
active: locus YAL021C, strain ccr4, stronger effect = lower value 0.725 | locus YAL026C, strain drs2, stronger effect = lower value 0.55 | locus YAL030W, strain snc1, stronger effect = lower value 0.881 | locus YBL061C, strain skt5, stronger effect = lower value 0.802 | locus YBR009C, strain hhf1, stronger effect = lower value 0.856 | locus YBR023C, strain chs3, stronger effect = lower value 0.666 | locus YBR171W, strain sec66, stronger effect = lower value 0.838 | locus YBR231C, strain swc5, stronger effect = lower value 0.733 | locus YBR279W, strain paf1, stronger effect = lower value 0.867 | locus YCL011C, strain gbp2, stronger effect = lower value 0.847 | locus YCL016C, strain dcc1, stronger effect = lower value 0.851 | locus YCL061C, strain MRC1, stronger effect = lower value 0.821 | locus YCL069W, strain vba3, stronger effect = lower value 0.816 | locus YCR088W, strain abp1, stronger effect = lower value 0.899 | locus YDR001C, strain nth1, stronger effect = lower value 0.891 | locus YDR069C, strain doa4, stronger effect = lower value 0.788 | locus YDR137W, strain rgp1, stronger effect = lower value 0.372 | locus YDR297W, strain sur2, stronger effect = lower value 0.919 | locus YDR334W, strain swr1, stronger effect = lower value 0.759 | locus YDR335W, strain msn5, stronger effect = lower value 0.852 | locus YDR392W, strain spt3, stronger effect = lower value 0.282 | locus YEL003W, strain gim4, stronger effect = lower value 0.875 | locus YEL037C, strain rad23, stronger effect = lower value 0.893 | locus YEL061C, strain CIN8 (second series), stronger effect = lower value 0.905 | locus YER015W, strain faa2, stronger effect = lower value 0.852 | locus YER016W, strain bim1, stronger effect = lower value 0.914 | locus YER111C, strain swi4, stronger effect = lower value 0.878 | locus YER155C, strain BEM2 (second series), stronger effect = lower value 0.751 | locus YFR010W, strain ubp6, stronger effect = lower value 0.726 | locus YGL167C, strain pmr1, stronger effect = lower value 0.886 | locus YGL173C, strain kem1, stronger effect = lower value 0.599 | locus YGL240W, strain doc1, stronger effect = lower value 0.739 | locus YGL253W, strain hxk2, stronger effect = lower value 0.621 | locus YHR027C, strain rpn1, stronger effect = lower value 0.751 | locus YHR030C, strain SLT2, stronger effect = lower value 0.72 | locus YHR079C, strain IRE1, stronger effect = lower value 0.839 | locus YHR142W, strain chs7, stronger effect = lower value 0.539 | locus YJL092W, strain hpr5, stronger effect = lower value 0.863 | locus YJL095W, strain BCK1 (second series), stronger effect = lower value 0.368 | locus YJL095W, strain BCK1, stronger effect = lower value 0.733 | locus YJL129C, strain trk1, stronger effect = lower value 0.673 | locus YJL154C, strain vps35, stronger effect = lower value 0.917 | locus YJL164C, strain tpk1, stronger effect = lower value 0.826 | locus YJL166W, strain qcr8, stronger effect = lower value 0.836 | locus YJL187C, strain SWE1, stronger effect = lower value 0.84 | locus YJR066W, strain TOR1, stronger effect = lower value 0.741 | locus YKL160W, strain elf1, stronger effect = lower value 0.881 | locus YKR026C, strain gcn3, stronger effect = lower value 0.917 | locus YLL001W, strain dnm1, stronger effect = lower value 0.826 | locus YLL026W, stronger effect = lower value 0.829 | locus YLL041C, strain sdh2, stronger effect = lower value 0.923 | locus YLR027C, strain aat2, stronger effect = lower value 0.842 | locus YLR221C, strain rsa3, stronger effect = lower value 0.815 | locus YLR258W, strain gsy2, stronger effect = lower value 0.84 | locus YLR262C, strain YPT6 (second series), stronger effect = lower value 0.304 | locus YLR320W, strain mms22, stronger effect = lower value 0.661 | locus YLR342W, strain FKS1, stronger effect = lower value 0.827 | locus YLR357W, strain rsc2, stronger effect = lower value 0.821 | locus YLR370C, strain arc18, stronger effect = lower value 0.789 | locus YML120C, strain ndi1, stronger effect = lower value 0.828 | locus YMR058W, strain fet3, stronger effect = lower value 0.206 | locus YMR129W, stronger effect = lower value 0.916 | locus YMR205C, strain PFK2, stronger effect = lower value 0.715 | locus YMR231W, strain pep5, stronger effect = lower value 0.304 | locus YNL071W, strain lat1, stronger effect = lower value 0.568 | locus YNL183C, strain NPR1, stronger effect = lower value 0.793 | locus YNL209W, strain ssb2, stronger effect = lower value 0.725 | locus YNL248C, strain rpa49, stronger effect = lower value 0.795 | locus YNR049C, strain mso1, stronger effect = lower value 0.89 | locus YOR001W, strain rrp6, stronger effect = lower value 0.818 | locus YOR070C, strain gyp1, stronger effect = lower value 0.835 | locus YOR083W, strain WHI5, stronger effect = lower value 0.826 | locus YOR106W, strain vam3, stronger effect = lower value 0.546 | locus YOR231W, strain MKK1, stronger effect = lower value 0.822 | locus YOR265W, strain rbl2, stronger effect = lower value 0.88 | locus YOR270C, strain vph1, stronger effect = lower value 0.445 | locus YOR290C, strain snf2, stronger effect = lower value 0.795 | locus YPL051W, strain arl3, stronger effect = lower value 0.696 | locus YPL078C, strain atp4, stronger effect = lower value 0.779
